Screening data (PubChem BioAssay)
KCNQ2 pot: potentiators of rat KCNQ2 potassium channel | Potassium voltage-gated channel subfamily KQT member 2 (Rattus norvegicus), O88943 | B-score at 10 µM | actives 0.54% (n = 310,000) | AID 2239, 2010 | CHO-K1 KCNQ2, FluxOR thallium flux fluorescence; active compounds read high;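 active = fluorescence ratio B-score at least 3 SD of library B-scores, with initial fluorescence B-score within 3 of them, cut at about 5.3 in these data; same plate scores as AID 2156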;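 also: B-score of peak minus minimum over baseline fluorescence ratio after K+ and Tl+ stimulus; positive B-score means potentiation of KCNQ2 with more thallium influx and brighter signal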
KCNQ2 inh: rat KCNQ2 potassium channel inhibitors, primary screen, cell-based, CHO-K1, FluxOR thallium flux, B-score; B-score at 10 µM; 20 min; active compounds read low; AID 2156, 2009; actives 1.1% (n = 310,000); Potassium voltage-gated channel subfamily KQT member 2 (Rattus norvegicus), O88943;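 active = fluorescence ratio B-score at most minus 3 library SDs, with starting brightness B-score within 2 library SDs, cut at about -5.5 in these data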
Kir21 conf inh: mouse Kir2.1 channel blockers, retest, confirmation, cell-based, FluxOR thallium flux, duplicate; shares compounds with KCNQ2 pot; Kir2.1-expressing cells, FluxOR thallium flux fluorescence; active compounds read low; Tl flux remaining, % of negative control (active compounds read low), % at 10 µM; actives 41% (n = 2,300); AID 2032, 2009;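 active = Primary-screen hit whose thallium flux fell at least 3 control SD below untreated wells in both duplicates, with normal baseline fluorescence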;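 also: 0% = blank wells without stimulus and 100% = stimulated no-compound controls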
Target sequence (P35561 whole entry, looked up): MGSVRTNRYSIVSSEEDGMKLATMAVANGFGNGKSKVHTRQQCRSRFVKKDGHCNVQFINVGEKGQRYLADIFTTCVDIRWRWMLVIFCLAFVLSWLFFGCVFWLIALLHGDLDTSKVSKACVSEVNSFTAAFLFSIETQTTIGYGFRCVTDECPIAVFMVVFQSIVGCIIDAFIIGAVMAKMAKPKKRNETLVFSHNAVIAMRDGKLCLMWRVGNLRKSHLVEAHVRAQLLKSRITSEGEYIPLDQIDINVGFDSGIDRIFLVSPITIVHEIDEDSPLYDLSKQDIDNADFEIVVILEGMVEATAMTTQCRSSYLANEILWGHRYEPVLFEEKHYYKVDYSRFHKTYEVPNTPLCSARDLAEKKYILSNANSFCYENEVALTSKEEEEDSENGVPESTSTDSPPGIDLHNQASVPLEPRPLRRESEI
HEK293 Tl flux: counter-screen for Kir2.1 inhibitors: effect in parental HEK293 cells | FluxOR signal as % of negative control (100 = no effect), % at 10 µM | actives 19% (n = 2,300) | FluxOR thallium flux fluorescence; 0% = unstimulated blank wells | shares compounds with KCNQ2 pot;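 active = dye signal at least 3 control SD above or below untreated wells in both duplicates, raw fluorescence within 3, either direction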;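 also: percent is based on the flux ratio of peak minus minimum fluorescence over baseline F0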
CHO-K1 ctr: nonspecific thallium flux increase in parental CHO-K1, confirmation, counter-screen for KCNQ2 potentiator project, cell-based, FluxOR thallium flux, duplicate; shares compounds with KCNQ2 pot; parental CHO-K1 cells, FluxOR thallium flux fluorescence; zero = vehicle mean+3SD, 100% = vehicle-minus-blank window; activity increase over 3SD of controls, % at 10 µM; actives 43% (n = 1,200); AID 2282, 2010;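 active = signal rise of at least 3 SD above the untreated control mean, in both duplicate wells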;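 also: counter screen of KCNQ2 potentiator hits so any rise reflects channel-independent effects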
KCNQ1 pot spec: human KCNQ1 channel potentiation off-target, confirmation, selectivity assay for KCNQ2 potentiator project, cell-based, CHO, FluxOR thallium flux; shares compounds with KCNQ2 pot; CHO KCNQ1 stable, FluxOR thallium flux fluorescence; beyond 3SD, as % of vehicle-control signal; activation over 3SD threshold, % at 10 µM; actives 28% (n = 1,200);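 active = fluorescence ratio rise of at least 3 SD of vehicle wells above their mean, in both replicate wells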;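 also: 0% = vehicle mean plus 3 SD and 100% = vehicle minus unstimulated blank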
KCNQ2 pot confirm: rat KCNQ2 channel potentiators, confirmation, cell-based, CHO, FluxOR thallium flux, duplicate | CHO-KCNQ2 cells, FluxOR thallium flux fluorescence | potentiation, less the hit threshold, % at 10 µM | actives 68% (n = 1,200) | shares compounds with KCNQ2 pot;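 active = fluorescence ratio rising 3 SD or more over the vehicle control mean in both replicates, plus primary screen hit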;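 also: peak minus minimum thallium fluorescence divided by baseline after K/Tl stimulus; 0% = vehicle mean plus 3 SD and 100% = vehicle minus unstimulated blank difference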
Kir21 spec: mouse Kir2.1 channel activation off-target, confirmation, selectivity assay for KCNQ2 potentiator project, cell-based, HEK293, FluxOR thallium flux; activity over 3SD threshold, % at 10 µM; HEK293 Kir2.1, FluxOR thallium flux fluorescence; shares compounds with KCNQ2 pot; actives 2% (n = 1,200);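 active = fluorescence ratio rise of at least 3 SD above the vehicle-control mean, seen in both replicates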;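 also: 0% = vehicle mean plus 3 SD and 100% = vehicle minus no-stimulus blank window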
KCNQ2 W236L pot: potentiators of retigabine-insensitive KCNQ2 W236L, mechanism study for KCNQ2 potentiator project, cell-based, rat KCNQ2 W236L, CHO, automated patch clamp. shares compounds with KCNQ2 pot. automated patch clamp current. current increase over 3SD of negative controls (%), active compounds read high, % at 25 µM. actives 10% (n = 940);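 active = current increase at least 3 SD of the untreated controls above them in both duplicate recordings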
An asterisk follows results filed as active; i = inactive; . = no result given; ! = repeats disagree. In the library only some 1.6% were active in any assay of this set; here they are far more common.

SMILES	KCNQ2 pot	KCNQ2 inh	Kir21 conf inh	HEK293 Tl flux	others
COc1ccccc1NC(=O)CC12CC3CC(CC(Br)(C3)C1)C2	6.7*	i	i	i	CHO-K1 ctr=-3;KCNQ1 pot spec=41*;KCNQ2 pot confirm=23*;Kir21 spec=-17;KCNQ2 W236L pot=i
Oc1c(Br)cc(Br)cc1/C=N/c1nc2c(s1)CCCC2	8.7*	i	i	i	CHO-K1 ctr=48*;KCNQ1 pot spec=-6;KCNQ2 pot confirm=26*;Kir21 spec=-46;KCNQ2 W236L pot=4.4%*
CCS(=O)(=O)n1nc(NCc2cccc(OC)c2)nc1NCc1cccc(OC)c1	15*	i	.	.	CHO-K1 ctr=78*;KCNQ1 pot spec=-7;KCNQ2 pot confirm=-25;Kir21 spec=-50
COc1cc(C(=O)NNC(=O)c2cc(C)[nH]n2)cc(OC)c1OC	.	i	.	.
COc1ccc(CCNCC(O)COc2cccc(Br)c2)cc1OC (configuration not stated)	.	i	.	.
CCOC(=O)CSc1nc(CC)nc2ccccc12	1.2	i	.	.
COc1ccc(C[C@H]2CN3C(=NC[C@@H]3C(C)C)N2CCNC(=O)c2ccc(C)c(Br)c2)cc1	.	i	49%*	i
CC(NC(=O)[C@H](C)N1C(=O)N2CCc3c([nH]c4ccccc34)[C@@]2(C)C1=O)c1ccccc1 (some centres not stated)	.	i	.	.
Cc1cccc(NS(=O)(=O)c2cc3c(cc2C)NC(=O)CO3)c1	1.6	i	.	.
O=C(Cc1ccccc1[N+](=O)[O-])OCC(=O)N1CCN(c2ccccc2)CC1	.	i	.	.
COc1ccccc1N1CCN(/N=C/c2cc(OC)c(OC)c(OC)c2)CC1	.	i	.	.
CN(C)CCNC(=O)c1cc2c(s1)-c1ccc(Cl)cc1SC2	-7.6	-7.6*	i	i
Clc1ccc(-c2csc3ncnc(Cl)c23)cc1	0.92	i	.	.
O=C1CSC(c2ccc(Cl)cc2)N1C1CCCCC1 (configuration not stated)	.	i	64%*	i
Cc1cc(C)c2nc(N(CCCN(C)C)C(=O)c3ccc4c(c3)OCCO4)sc2c1	-5.8	-5.8*	50%*	i
CCC(NC(=S)NC1CCCCC1)c1ccc(C(C)C)cc1 (configuration not stated)	14*	i	i	i	CHO-K1 ctr=18*;KCNQ1 pot spec=-25;KCNQ2 pot confirm=54*;Kir21 spec=-32;KCNQ2 W236L pot=i
CCCC(=O)N=C1SC2CS(=O)(=O)CC2N1c1ccc(-c2nc3ccc(C)cc3s2)cc1 (configuration not stated)	1.3	i	.	.
CN(C)CC/C=C1/c2ccccc2Sc2c(O)cc(Cl)cc21	.	i	.	.
COC(=O)c1cc(-c2c(-c3ccc4c(c3)OCO4)noc2-c2ccsc2)cc([N+](=O)[O-])c1	.	i	.	.
O=C(NCCS(=O)(=O)N1CCN(c2cccc(Cl)c2)CC1)c1ccco1	1.6	i	.	.
CSc1cccc(N2CC(C(=O)Nc3cccc(S(=O)(=O)N4CCCC4)c3)CC2=O)c1 (configuration not stated)	0.11	i	.	.
O=C(/C=C/c1cn(CC(O)CN2CCCCC2)c2ccccc12)c1cccs1 (configuration not stated)	.	i	.	.
Cc1cccc(NC(=O)CSc2nnc(CNC(=O)c3ccco3)n2C)c1C	.	i	.	.
COCc1cc(Sc2ccc(Br)cc2)nc(-c2ccccc2)n1	.	i	.	.
CCNC(=S)N/N=C/c1ccc(OCC(=O)Nc2ccc(C)cc2)cc1	0.94	i	.	.
SMILES	KCNQ2 pot	KCNQ2 inh	Kir21 conf inh	HEK293 Tl flux	others
CCc1ccc(CN(C)C(=O)c2cc(=O)c3ccccc3o2)cc1	.	i	.	.
Cc1cccc(NC(=O)CCN2CCCC(C)C2)c1 (configuration not stated)	0.03	i	.	.
CCc1noc(C)c1C(=O)N1CCCC(CCC(=O)NCc2ccc(F)c(F)c2)C1 (configuration not stated)	0.93	i	.	.
O=C(O)c1cnn(-c2nc(-c3ccc(Cl)c(Cl)c3)cs2)c1C(F)(F)F	3.6	i	i	i
COc1cccc(NC(=O)c2ccc(NC(=O)C(C)(C)C)cc2)c1	1.2	i	.	.
O=C(OCc1cccc([N+](=O)[O-])c1)c1ccncc1	6.6*	i	i	142%*	CHO-K1 ctr=-5;KCNQ1 pot spec=-19;KCNQ2 pot confirm=1.0*;Kir21 spec=-33;KCNQ2 W236L pot=i
CCOc1ccc(-c2nnc(Nc3ccc(OC)c(C(=O)N4CCCCC4)c3)c3ccccc23)cc1	.	i	.	.
CCCCCN=C(N)N/N=C/c1c[nH]c2ccc(OC)cc12	8.8*	i	i	i	CHO-K1 ctr=51*;KCNQ1 pot spec=-18;KCNQ2 pot confirm=-43;Kir21 spec=-94
Cc1nnc2n(-c3ccccc3)c(=O)c3c4c(sc3n12)COC(C(C)C)C4 (configuration not stated)	0.2	i	.	.
CSc1ccc(/C=N/NC(=O)c2cccs2)cc1	14*	i	i	i	CHO-K1 ctr=11*;KCNQ1 pot spec=-4;KCNQ2 pot confirm=-20;Kir21 spec=-29
COc1ccc(OCC(O)CNS(=O)(=O)c2ccc(NC(C)=O)cc2)cc1 (configuration not stated)	0.47	i	.	.
CC1=CC(C)(C)n2c(O)c(N=N)c3c(C)ccc1c32	5.3*	i	i	i	CHO-K1 ctr=54*;KCNQ1 pot spec=-9;KCNQ2 pot confirm=-15;Kir21 spec=-21
CC(=O)n1cc(C(C[N+](=O)[O-])SCCN)c2ccccc21 (configuration not stated)	-7.3	-7.3*	50%*	76%*
Nc1nc2c(Cl)cc(Cl)cc2s1	0.89	i	.	.
Clc1cccc(CNCCCSc2ncccn2)c1	1.4	i	.	.
COc1ccc(NC(=O)CSc2nc3scc(C)c3c(=O)[nH]2)cc1	1.2	i	.	.
CCC1CCCCN1C(=O)c1ccc(OC)c(OC2CCN(C(C)C)CC2)c1 (configuration not stated)	0.63	i	.	.
O=C(Cc1ccccn1)c1ccc(F)cc1	0.87	i	.	.
